The values that follow come from paper PMC13541613, “GHT-SELEX demonstrates unexpectedly high intrinsic sequence specificity and complex DNA binding of many human transcription factors”.

What all share (test): HT-SELEX; 20 mM HEPES pH 7, 140 mM KCl, 5 mM NaCl, 1 mM K2HPO4, 2 mM MgSO4, 100 uM EGTA, ZnSO4, 0.1% Tween20; room temperature, 1 h; high values mean tight binding
Holding throughout (conditions): protein: ivt; tags: eGFP (N-terminal); dsDNA, one strand shown

One experiment has as its target ZNF721 full-length (Homo sapiens, UniProt Q8TF20-2 1-923). The method in brief:
(§1)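 Full-length or DNA-binding-domain forms of a tagged transcription factor were produced in HEK293 lysate or cell-free extract and immobilised on beads. Incubation with a randomized 40-base DNA library ran for 1 h at room temperature in HEPES/KCl low-stringency buffer with Tween20, after which bound DNA was washed, heat-eluted, PCR-amplified over successive cycles and Illumina-sequenced. Binding strength is given as the relative k-mer count in selected reads, higher for tighter binding.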

A further experiment addresses ZNF721 DBD1 (Homo sapiens, UniProt Q8TF20-2 29-461). In outline: as §1
For a further experiment, the target named is ZNF721 DBD2 (Homo sapiens, UniProt Q8TF20-2 395-923). The method in brief: as §1
Chain of ZNF721 DBD2 (Q8TF20 383-911): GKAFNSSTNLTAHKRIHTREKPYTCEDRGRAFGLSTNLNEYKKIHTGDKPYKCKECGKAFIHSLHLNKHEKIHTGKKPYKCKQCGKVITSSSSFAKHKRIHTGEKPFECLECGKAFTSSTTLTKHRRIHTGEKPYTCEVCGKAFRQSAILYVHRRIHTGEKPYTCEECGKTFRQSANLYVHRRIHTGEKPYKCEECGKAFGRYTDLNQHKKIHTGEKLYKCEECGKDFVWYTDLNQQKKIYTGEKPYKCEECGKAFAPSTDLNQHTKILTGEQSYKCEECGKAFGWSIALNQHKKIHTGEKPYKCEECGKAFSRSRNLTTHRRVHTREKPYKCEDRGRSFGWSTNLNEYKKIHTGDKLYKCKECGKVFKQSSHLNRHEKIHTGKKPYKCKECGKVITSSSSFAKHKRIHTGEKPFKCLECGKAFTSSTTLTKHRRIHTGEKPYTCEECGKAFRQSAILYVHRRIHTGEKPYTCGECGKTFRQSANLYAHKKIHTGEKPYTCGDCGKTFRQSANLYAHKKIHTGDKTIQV

Chain of ZNF721 full-length (Q8TF20 other isoform, or with tags, fused parts or gaps): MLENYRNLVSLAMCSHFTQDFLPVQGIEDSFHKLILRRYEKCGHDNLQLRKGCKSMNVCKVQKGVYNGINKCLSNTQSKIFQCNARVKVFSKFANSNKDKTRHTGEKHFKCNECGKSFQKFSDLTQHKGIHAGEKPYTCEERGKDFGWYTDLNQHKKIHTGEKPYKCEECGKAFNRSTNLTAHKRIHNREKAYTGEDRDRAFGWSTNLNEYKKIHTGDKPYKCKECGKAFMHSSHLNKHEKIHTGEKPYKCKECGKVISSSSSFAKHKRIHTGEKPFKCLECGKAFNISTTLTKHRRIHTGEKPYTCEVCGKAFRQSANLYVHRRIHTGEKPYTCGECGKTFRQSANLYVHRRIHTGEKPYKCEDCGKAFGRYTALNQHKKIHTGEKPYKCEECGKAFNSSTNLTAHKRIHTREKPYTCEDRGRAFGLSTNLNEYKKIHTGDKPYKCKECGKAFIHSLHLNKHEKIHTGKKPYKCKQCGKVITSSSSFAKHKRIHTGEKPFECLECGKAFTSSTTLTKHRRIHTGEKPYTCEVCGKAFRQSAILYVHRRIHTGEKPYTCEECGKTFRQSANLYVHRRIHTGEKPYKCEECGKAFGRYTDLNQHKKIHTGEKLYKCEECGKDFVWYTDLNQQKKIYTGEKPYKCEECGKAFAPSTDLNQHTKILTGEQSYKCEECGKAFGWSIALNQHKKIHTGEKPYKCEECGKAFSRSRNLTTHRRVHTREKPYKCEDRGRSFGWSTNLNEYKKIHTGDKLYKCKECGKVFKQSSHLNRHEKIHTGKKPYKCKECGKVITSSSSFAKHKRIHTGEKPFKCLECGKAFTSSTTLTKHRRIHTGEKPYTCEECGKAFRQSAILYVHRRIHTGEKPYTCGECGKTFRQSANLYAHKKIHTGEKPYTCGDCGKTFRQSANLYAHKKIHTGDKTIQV
Chain of ZNF721 DBD1 (Q8TF20 17-449): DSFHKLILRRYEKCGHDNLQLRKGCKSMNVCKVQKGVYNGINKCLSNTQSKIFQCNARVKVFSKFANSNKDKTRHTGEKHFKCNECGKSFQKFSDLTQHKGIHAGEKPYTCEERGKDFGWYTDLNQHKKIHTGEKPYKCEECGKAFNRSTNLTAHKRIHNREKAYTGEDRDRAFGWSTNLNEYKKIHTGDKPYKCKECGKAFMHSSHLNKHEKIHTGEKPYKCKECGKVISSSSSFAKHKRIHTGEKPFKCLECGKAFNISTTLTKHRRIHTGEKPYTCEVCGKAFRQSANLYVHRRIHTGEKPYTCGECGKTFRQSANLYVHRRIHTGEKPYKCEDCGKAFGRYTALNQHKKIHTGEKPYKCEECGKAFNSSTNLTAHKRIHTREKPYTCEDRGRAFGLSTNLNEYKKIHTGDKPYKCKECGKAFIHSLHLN

CACACCCCCC: the binding signal in the experiment with ZNF721 full-length was 0.146 relative 10-mer count; with ZNF721 DBD1, 0.00514 relative 10-mer count; with ZNF721 DBD2 it was 0.0018 relative 10-mer count.
The matching figures for CCACTCCCCC: 0.12 relative 10-mer count, 0.00436 relative 10-mer count and 0.00144 relative 10-mer count.
As for CCGCCCCCTC, the binding signal was determined as 0.128 relative 10-mer count with ZNF721 full-length, 0.00573 relative 10-mer count with ZNF721 DBD1 and 0.00324 relative 10-mer count in the experiment with ZNF721 DBD2.
ACCACCCTCC: the binding signal in the experiment with ZNF721 full-length amounted to 0.124 relative 10-mer count; in the experiment with ZNF721 DBD1, 0.00523 relative 10-mer count; with ZNF721 DBD2 it was 0.00324 relative 10-mer count.
The matching figures for GGTGGGGGGA: 0.186 relative 10-mer count, 0.00904 relative 10-mer count and 0.00407 relative 10-mer count.
Consider CCCCACGCCC, for which the binding signal worked out at 0.235 relative 10-mer count in the experiment with ZNF721 full-length, 0.00853 relative 10-mer count with ZNF721 DBD1 and 0.00395 relative 10-mer count in the experiment with ZNF721 DBD2.
The like results for CCACCAACCC were, in that order, 0.156 relative 10-mer count, 0.0067 relative 10-mer count and 0.00491 relative 10-mer count.
The like results for GCTTTTTTCC were, in that order, 0.267 relative 10-mer count, 0.0895 relative 10-mer count and 0.0308 relative 10-mer count.
The like results for CACAAAAAAA were, in that order, 0.181 relative 10-mer count, 0.0107 relative 10-mer count and 0.0847 relative 10-mer count.
In the case of AAAAAGCATA, the results for the binding signal with ZNF721 full-length, in the experiment with ZNF721 DBD1 and with ZNF721 DBD2 were 0.182 relative 10-mer count, 0.0303 relative 10-mer count and 0.0372 relative 10-mer count, respectively.
The matching figures for ATAAAAAAGC: 0.12 relative 10-mer count, 0.0221 relative 10-mer count and 0.0443 relative 10-mer count.
Take GCGTACCCTA: the binding signal with ZNF721 full-length is 0.111 relative 10-mer count; with ZNF721 DBD1, 0.0263 relative 10-mer count; with ZNF721 DBD2 it was 0.0775 relative 10-mer count.
As for CCCACTCCCC, the binding signal came out at 0.155 relative 10-mer count with ZNF721 full-length, 0.00656 relative 10-mer count in the experiment with ZNF721 DBD1 and 0.00372 relative 10-mer count with ZNF721 DBD2.
The like results for AGGAAAAAAG were, in that order, 0.114 relative 10-mer count, 0.0333 relative 10-mer count and 0.0182 relative 10-mer count.
The matching figures for GCCCACCCAC: 0.168 relative 10-mer count, 0.0061 relative 10-mer count and 0.00983 relative 10-mer count.
The like results for CCCCCCATCC were, in that order, 0.15 relative 10-mer count, 0.00509 relative 10-mer count and 0.00419 relative 10-mer count.
On to AAAAGCAGTA, for which the binding signal with ZNF721 full-length came out at 0.17 relative 10-mer count; in the experiment with ZNF721 DBD1, 0.0204 relative 10-mer count; with ZNF721 DBD2 it was 0.117 relative 10-mer count.
The matching figures for TGGGTATGAA: 0.14 relative 10-mer count, 0.192 relative 10-mer count and 0.00108 relative 10-mer count.
The like results for AGGGCGGGGG were, in that order, 0.14 relative 10-mer count, 0.0056 relative 10-mer count and 0.00276 relative 10-mer count.
The like results for ACCCTCCACC were, in that order, 0.127 relative 10-mer count, 0.00482 relative 10-mer count and 0.00707 relative 10-mer count.
Turning to ACCCTCCCCC, the binding signal worked out at 0.176 relative 10-mer count with ZNF721 full-length, 0.00766 relative 10-mer count in the experiment with ZNF721 DBD1 and 0.00575 relative 10-mer count with ZNF721 DBD2.
For CCCAACCCCC, the values for the binding signal with ZNF721 full-length, with ZNF721 DBD1 and with ZNF721 DBD2 were 0.208 relative 10-mer count, 0.00789 relative 10-mer count and 0.00168 relative 10-mer count, respectively.
The matching figures for ACCCCCCCCA: 0.154 relative 10-mer count, 0.005 relative 10-mer count and 0.00276 relative 10-mer count.
The matching figures for ACCCCCCCCC: 0.143 relative 10-mer count, 0.00362 relative 10-mer count and 0.0018 relative 10-mer count.
For CCCCCCCTCC, the binding signal with ZNF721 full-length is 0.208 relative 10-mer count; with ZNF721 DBD1, 0.00982 relative 10-mer count; in the experiment with ZNF721 DBD2 it was 0.00336 relative 10-mer count.
The like results for CCACCCCCTC were, in that order, 0.182 relative 10-mer count, 0.00982 relative 10-mer count and 0.00312 relative 10-mer count.
CCCTCACCCC: the binding signal came out at 0.193 relative 10-mer count with ZNF721 full-length, 0.00862 relative 10-mer count with ZNF721 DBD1 and 0.00276 relative 10-mer count with ZNF721 DBD2.
With ACCCCACCCA, the binding signal worked out at 0.173 relative 10-mer count in the experiment with ZNF721 full-length, 0.00583 relative 10-mer count in the experiment with ZNF721 DBD1 and 0.00419 relative 10-mer count with ZNF721 DBD2.
The like results for AAAAAGCAGA were, in that order, 0.107 relative 10-mer count, 0.00183 relative 10-mer count and 0.0852 relative 10-mer count.
The matching figures for AAAGCAGCAC: 0.125 relative 10-mer count, 0.00583 relative 10-mer count and 0.126 relative 10-mer count.
As for AGCATACCCC, the binding signal in the experiment with ZNF721 full-length stood at 0.144 relative 10-mer count; with ZNF721 DBD1, 0.0115 relative 10-mer count; with ZNF721 DBD2, 0.146 relative 10-mer count.
Take CCACCCTCCA: the binding signal in the experiment with ZNF721 full-length came out at 0.123 relative 10-mer count; in the experiment with ZNF721 DBD1, 0.00587 relative 10-mer count; with ZNF721 DBD2, 0.00815 relative 10-mer count.
The like results for CCCCCCCCTC were, in that order, 0.167 relative 10-mer count, 0.00619 relative 10-mer count and 0.00324 relative 10-mer count.
